The values that follow come from PubChem BioAssay (EPA / NIEHS).

Active and inactive are the calls of the source. How the source made its calls: active means hit-call score of the fitted dose curve at least 0.9, where 1 is the maximum; inactive means score below 0.9.

For orientation: AC50 means the midpoint of the concentration-response curve, whichever way the signal moves.

The nature of the test: ATG_GRE_CIS: Attagene CIS-FACTORIAL HepG2 Assay for human Glucocorticoid Response Elements (GRE) (AID 2282947). The conditions noted are these: HepG2 GRE cis-reporter, Attagene multiplex mRNA; actives raise or lower the signal. The protocol:
ATG_CIS is a cell-based, multiplexed-readout assay that uses HepG2, a human liver cell line, with measurements taken at 24 hours after chemical dosing in a 24-well plate.ATG_GRE_CIS is one of 52 assay component(s) measured or calculated from the ATG_CIS assay. It is designed to make measurements of mRNA induction, a form of inducible reporter, as detected with fluorescence intensity signals by Reverse transcription polymerase chain reaction (RT-PCR) and Capillary electrophoresis technology.Data from the assay component ATG_GRE_CIS was analyzed into 1 assay endpoint. This assay endpoint, ATG_GRE_CIS, was analyzed with bidirectional fitting relative to DMSO as the negative control and baseline of activity. Using a type of inducible reporter, measures of mRNA for gain or loss-of-signal activity can be used to understand the reporter gene at the transcription factor-level as they relate to the gene NR3C1. Furthermore, this assay endpoint can be referred to as a primary readout, because this assay has produced multiple assay endpoints where this one serves a reporter gene function. To generalize the intended target to other relatable targets, this assay endpoint is annotated to the nuclear receptor intended target family, where the subfamily is steroidal.
Human liver HepG2 cells are transiently transfected with multiple reporter transcription units (MRTUs) in 6-well plates using FuGene 6 reagent (Roche; 3 ml FuGene/1 mg DNA). The MRTU constructs are regulated by a cis-regulating element (promoter). […] A major difference between the CIS and TRANS system is that in CIS activities of endogenous TFs are measured, whereas the TRANS assay evaluates changes in activities of exogenous, chimeric NR-Gal4 proteins. […] At the end of 24 hour incubation, total RNA was isolated using TriZol reagent (Invitrogen). The isolated RNA is then reverse-transcribed using oligo(dT) primer and Mo-MLV reverse transcriptase (Invitrogen) with DNAse I (Ambion) treatment for 30 min. The one-tenth of the produced cDNA was amplified by PCR using Taq DNA polymerase (Invitrogen) and two reporter sequence-specific primers. The PCR products were fluorescently labeled by primer extension with 6-arboxyfluorescein (6-FAM) 5'-labeled reporter sequence-specific primer (2 min at 95 C, 20 s at 68 C and 10 min at 72 C) and these products were digested with 5U of HpaI (New England Biolabs) for 2h at 37 C. The fragments were purified using Qiaquick PCR columns (Qiagen), analyzed on an ABI 3130xL genetic analyzer (Applied Biosystems) with peak positions identified by using a set of X-rhodamine (ROX)-labeled MapMarker1000 molecular weight standards (BioVentures). The raw capillary electrophoresis data was processed using Attagraph software (Attagene).
As to `COc1cc(Cl)c(OC)cc1N`, the outcome was inactive.

With `CCOC(=O)[C@@H](C)Oc1ccc(Oc2nc3ccc(Cl)cc3o2)cc1`, the call was inactive. Same read-out and setting: with `CCCCCCCCc1ccc(S(=O)(=O)O)cc1` the entry was “inactive”; with `C=CC(=O)OCCCC`, “inactive”. Same read-out and setting: next, `COc1cc(CCC(C)=O)ccc1O`: “inactive”; `CC(C)=CCCC(C)CC(=O)O` (stereo not given): “inactive”.

Take `CCCCCC(C)=O`: the outcome was inactive. For `Nc1ccn([C@H]2CS[C@@H](CO)O2)c(=O)n1`, the call was inactive. The same measure, in the same setting: with `CCC(C)=O` the entry was “inactive”; with `C#CC(C)(O)CC(C)C` (stereo not given), “inactive”. Take `CCCC1O[C@@H]2C[C@H]3[C@@H]4CCC5=CC(=O)C=C[C@]5(C)[C@H]4[C@@H](O)C[C@]3(C)[C@]2(C(=O)CO)O1` (stereo not given in full): the AC50 is 0.0815 µM (active). Turning to `CCNCCO`, the outcome was inactive. On the same count and under the same terms, with `COc1cc(C(C)C)ccc1C` the entry was “inactive”. The same measure, in the same setting: with `COCCOC(=O)c1ccccc1C(=O)OCCOC` the entry was “inactive”; with `C/C=C(\C)C(=O)OCCc1ccccc1`, “inactive”. Still for that read-out and setting: with `CCN(CC)C(=O)N(CC)CC` the entry was “inactive”. `CC(C)CCCCCCCCCCCCCCC(=O)O`: the result was inactive.

Regarding `CC1(C)CCC[C@]2(C)[C@H]3CCO[C@]3(C)CC[C@@H]12`, the result was inactive. On to `NCCNc1cccc2ccccc12`, for which the outcome was inactive. As to `CCC(C)S` (stereo not given), the molecule was classed as inactive.

In the case of `C=CCOC(=O)CCCCCC`, the call was inactive. The same measure, in the same setting: with `CCOC(=O)CC(C)O` (stereo not given) the entry was “inactive”; with `COc1ccccc1N=Nc1c(S(=O)(=O)O)cc2cc(S(=O)(=O)O)cc(NC(C)=O)c2c1O`, “inactive”; with `CCOC(=O)CN`, “inactive”.

In the case of `C=C(C)C(=O)OCC(CC)(COC(=O)C(=C)C)COC(=O)C(=C)C`, the molecule was called inactive. The same measure, in the same setting: with `Nc1ccccc1[N+](=O)[O-]` the entry was “inactive”; with `CCC1CCCCC1`, “inactive”. Turning to `CCCCCC(C=O)=Cc1ccccc1`, the molecule was classed as inactive. Turning to `N#Cc1ccc(CC(=O)c2cccc(C(F)(F)F)c2)cc1`, the molecule was classed as inactive. Still for that read-out and setting: with `CCCCCCCCCCCC(=O)OC[C@@H](O)[C@H]1OC[C@H](O)[C@H]1O` the entry was “inactive”; with `CCc1ncc(C)[nH]1`, “inactive”. For the molecule `Cc1ccc(C)o1`, the result was inactive.

Take `CC(C)(C)c1ccc(C(=O)O)cc1`: the call was inactive. On the same count and under the same terms, with `CC(O)C1CCCCC1` (stereo not given) the entry was “inactive”.

With `CCCCC1CCC(O)CC1` (stereo not given), the outcome was inactive. Same read-out and setting: next, `COc1ccc(OC)c(N=Nc2c(O)ccc3ccccc23)c1`: “inactive”. Take `O=CCc1ccccc1`: the molecule was classed as inactive. For the molecule `CC(C)(C)C1=CC(=O)C(C(C)(C)C)=CC1=O`, the AC50 is 50 µM (active). Regarding `C=CCCC(=O)/C=C/C1C(C)=CCCC1(C)C` (stereo not given), the result was inactive. Same read-out and setting: next, `CCCCCCC(O)CCCCCCCCCCC(=O)O` (stereo not given): “inactive”.
